The nature of assay [1]: antimalarial activity against Dd2 strain (AID 2302;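 active = growth inhibition above 50% at the single 2 µM test dose, taken to imply half-maximal potency below 2 µM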;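 note: 0% = DMSO untreated growth and 100% = chloroquine plus artemisinin killed control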). Conditions: P. falciparum Dd2 in RBCs, LDH growth readout, 72 h; at 2 µM; stronger effect = higher value.
The nature of assay [2]: HepG2 cytotoxicity, primary screen, cytotoxicity control for P. falciparum antimalarial project, cell-based, ATP luminescence (AID 2303;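 active = inhibition above 50%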;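 note: 0% = DMSO wells and 100% = digitonin-killed cells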). Particulars: HepG2 viability, 24-48 h, at 10 µM, stronger effect = higher value.
Assay [3] concerns the target L-lactate dehydrogenase (Plasmodium falciparum (isolate CDC / Honduras)) (UniProt Q27743). The experiment in a line: PfLDH activity inhibition – cell lysate, 3D7 strain, counter-screen for P. falciparum growth inhibition project (AID 2304).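 Note: 0% = vehicle and 100% = reference inhibitor.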 Conditions: P. falciparum 3D7 crude extract, LDH APAD/NBT absorbance; at 2 µM; stronger effect = higher value.
The nature of assay [4]: inhibition of 3D7 malaria parasite growth – strain 3D7 (AID 2306).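 Note: 0% = DMSO wells and 100% = chloroquine plus artemisinin control wells.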 Conditions: P. falciparum 3D7 erythrocytic growth, LDH absorbance, 72 h; at 2 µM; stronger effect = higher value.
The target of assay [5] is Calcium-dependent protein kinase 1 (Plasmodium falciparum (isolate 3D7)) (UniProt P62344). Kind of assay: PfCDPK1 kinase inhibitors, biochemical, TCAMS library (AID 1159585; cut-off not given, nearly all actives have IC50 up to about 0.98 µM;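 note: inhibitors leave more ATP so luminescence rises with inhibition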). Particulars: recombinant PfCDPK1, Kinase-Glo ATP depletion luminescence.
The target of assay [6] is Plasmodium falciparum protein kinase 6 (PK6, PF3D7_1337100) (UniProt Q8IDW1). The experiment in a line: PfPK6 kinase inhibitors, biochemical, TCAMS library (AID 1159586). Conditions: recombinant PfPK6, Kinase-Glo ATP depletion luminescence.
The target in assay [7] is Protein kinase 7 (PK7), Plasmodium falciparum 3D7 (PF3D7_0213400) (UniProt Q7YTF7). Kind of assay: inhibition of Plasmodium PK7 catalytic activity – biochemical, TCAMS antimalarial set, Kinase-Glo luminescence (AID 1159587). Particulars: recombinant PfPK7, Kinase-Glo ATP depletion luminescence.
Assay [8] concerns the target Calcium-dependent protein kinase 4 (Plasmodium falciparum (isolate 3D7)) (UniProt Q8IBS5). The experiment in a line: PfCDPK4 kinase inhibitors, biochemical, TCAMS library (AID 1159588; cut-off not given, nearly all actives have IC50 up to about 0.91 µM). Particulars: recombinant PfCDPK4, Kinase-Glo ATP depletion luminescence.

Each structure is given as a SMILES string. Unmarked numbers belong to inactive results. For some of these results: Results with a measured potency or affinity are listed apart. Active and inactive are the calls of the source. Unless noted, the rule behind the calls is not given here.

Chain of Calcium-dependent protein kinase 1 (Plasmodium falciparum (isolate 3D7)) (P62344 whole entry, looked up): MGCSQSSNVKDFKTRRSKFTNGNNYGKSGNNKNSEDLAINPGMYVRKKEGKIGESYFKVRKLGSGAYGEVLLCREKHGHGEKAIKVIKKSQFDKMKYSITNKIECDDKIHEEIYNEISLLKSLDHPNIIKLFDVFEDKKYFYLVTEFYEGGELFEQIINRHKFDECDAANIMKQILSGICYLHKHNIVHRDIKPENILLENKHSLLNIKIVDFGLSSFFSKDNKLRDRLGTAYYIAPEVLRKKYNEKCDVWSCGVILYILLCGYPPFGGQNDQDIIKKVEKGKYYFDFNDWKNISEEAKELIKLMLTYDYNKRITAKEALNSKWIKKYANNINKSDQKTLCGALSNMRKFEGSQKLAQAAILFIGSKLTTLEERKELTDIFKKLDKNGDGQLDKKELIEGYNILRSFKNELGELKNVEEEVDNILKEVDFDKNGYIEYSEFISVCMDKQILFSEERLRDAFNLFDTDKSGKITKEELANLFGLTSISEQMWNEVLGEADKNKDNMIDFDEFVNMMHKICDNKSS
Chain of Protein kinase 7 (PK7), Plasmodium falciparum 3D7 (PF3D7_0213400) (Q7YTF7 1-343): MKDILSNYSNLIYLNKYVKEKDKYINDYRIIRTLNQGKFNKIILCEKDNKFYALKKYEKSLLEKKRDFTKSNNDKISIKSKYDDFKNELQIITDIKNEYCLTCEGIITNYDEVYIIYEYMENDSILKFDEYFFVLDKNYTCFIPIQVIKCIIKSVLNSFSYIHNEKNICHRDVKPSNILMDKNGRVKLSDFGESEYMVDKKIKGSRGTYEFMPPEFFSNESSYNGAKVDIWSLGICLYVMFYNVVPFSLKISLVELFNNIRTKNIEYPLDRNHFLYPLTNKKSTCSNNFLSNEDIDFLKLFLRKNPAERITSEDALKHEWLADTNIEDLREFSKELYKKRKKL
Chain of Calcium-dependent protein kinase 4 (Plasmodium falciparum (isolate 3D7)) (Q8IBS5 whole entry, looked up): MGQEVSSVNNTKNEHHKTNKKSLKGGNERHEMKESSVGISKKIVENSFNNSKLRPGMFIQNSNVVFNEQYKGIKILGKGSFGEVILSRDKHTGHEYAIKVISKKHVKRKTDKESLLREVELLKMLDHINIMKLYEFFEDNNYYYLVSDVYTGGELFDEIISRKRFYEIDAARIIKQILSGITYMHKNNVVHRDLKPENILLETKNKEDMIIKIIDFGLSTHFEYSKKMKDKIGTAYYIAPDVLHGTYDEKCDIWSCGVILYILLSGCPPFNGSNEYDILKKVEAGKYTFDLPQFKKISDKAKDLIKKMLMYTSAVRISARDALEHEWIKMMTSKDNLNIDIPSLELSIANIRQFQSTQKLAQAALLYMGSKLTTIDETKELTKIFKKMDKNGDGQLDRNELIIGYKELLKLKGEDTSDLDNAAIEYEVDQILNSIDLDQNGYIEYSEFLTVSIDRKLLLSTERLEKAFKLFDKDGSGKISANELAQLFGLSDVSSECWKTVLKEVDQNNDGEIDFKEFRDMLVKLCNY
Chain of L-lactate dehydrogenase (Plasmodium falciparum (isolate CDC / Honduras)) (Q27743 whole entry, looked up): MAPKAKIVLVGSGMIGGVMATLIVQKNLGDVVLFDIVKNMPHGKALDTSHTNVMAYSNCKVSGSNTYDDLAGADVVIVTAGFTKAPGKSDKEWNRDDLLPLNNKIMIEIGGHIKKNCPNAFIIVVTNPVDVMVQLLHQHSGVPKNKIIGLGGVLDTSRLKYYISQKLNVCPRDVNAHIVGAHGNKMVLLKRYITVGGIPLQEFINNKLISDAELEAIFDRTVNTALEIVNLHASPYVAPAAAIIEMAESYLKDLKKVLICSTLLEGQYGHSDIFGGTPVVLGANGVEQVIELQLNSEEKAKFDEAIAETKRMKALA
Chain of Plasmodium falciparum protein kinase 6 (PK6, PF3D7_1337100) (Q8IDW1 1-305): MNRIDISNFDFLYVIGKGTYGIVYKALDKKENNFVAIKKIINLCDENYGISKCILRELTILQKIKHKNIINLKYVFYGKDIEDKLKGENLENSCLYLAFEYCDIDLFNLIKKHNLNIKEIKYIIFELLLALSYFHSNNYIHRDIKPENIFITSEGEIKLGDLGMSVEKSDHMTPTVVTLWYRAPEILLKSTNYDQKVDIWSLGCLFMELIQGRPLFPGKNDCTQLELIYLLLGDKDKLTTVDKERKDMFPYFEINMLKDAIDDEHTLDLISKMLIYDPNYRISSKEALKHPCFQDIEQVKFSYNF

As for `N#CCOc1c(C2CCN(CCCCNC(=O)c3ccc(-c4ccc(C(F)(F)F)cc4)cc3)CC2)ccc2c1CCCC2`, the figures for the growth inhibition in assay [1] and in assay [4] were 48% and 97% (active), respectively. In addition, the inhibition was 59% (active) in assay [2] and 4% in assay [3]. Also, the result in assay [5], in assay [6], in assay [7] and in assay [8] was inactive.

As for `O=C(Nc1ccc(-c2ccccc2)cc1)Nc1cccc(Cn2cnc(N3CCCNCC3)cc2=O)c1`, the values for the growth inhibition in assay [1] and in assay [4] were 13% and 88% (active), respectively. Moreover, the inhibition in assay [2] was 8%; in assay [3], 4%. Also, the result in assay [5], in assay [6], in assay [7] and in assay [8] was inactive.

Take `CN1CCC(NCc2ccc(-c3ccc(S(=O)(=O)NCc4ccccc4)s3)cc2)CC1`: the growth inhibition in assay [1] is 95% (active); in assay [4], 99% (active). Besides, the inhibition in assay [2] is 77% (active); in assay [3], -3%. The result in assay [5], in assay [6], in assay [7] and in assay [8] was inactive.

`COc1ccc2nccc([C@@H](O)CN3CCC(NCc4nc5cc(F)c(F)cc5[nH]4)CC3)c2c1`: the growth inhibition was 36% in assay [1] and 96% (active) in assay [4]. Further, the inhibition was 12% in assay [2] and -1% in assay [3]. Moreover, the outcome in assay [5], in assay [6], in assay [7] and in assay [8] was inactive.

Turning to `O=C(N1CCN(c2ccnc3cc4c(cc23)N(Cc2ccccc2)CC4)CC1)C(F)(F)F`, the growth inhibition in assay [1] and in assay [4] was 100% (active) throughout. Moreover, the values for the inhibition in assay [2] and in assay [3] were 8% and 3%, respectively. Further, the outcome in assay [5], in assay [6], in assay [7] and in assay [8] was inactive.

For `Cc1ccc(-c2noc(=O)n2CC(=O)Nc2ccccc2-c2ccccc2)cc1`, the growth inhibition in assay [1] was 86% (active); in assay [4], 100% (active). The inhibition in assay [2] was -1%; in assay [3], 2%. Also, the outcome in assay [5], in assay [6], in assay [7] and in assay [8] was inactive.

In the case of `COc1ccc2nc(-c3ccccc3)cc(NCCCNc3cc(-c4ccccc4)nc4ccc(OC)cc34)c2c1`, the growth inhibition in assay [1] and in assay [4] was 99% (active) in each case. For the same compound, the inhibition in assay [2] is 100% (active); in assay [3] it was 9%. In addition, the outcome in assay [5], in assay [6], in assay [7] and in assay [8] was inactive.

For the compound `Cc1noc(-c2cccs2)c1C(=O)NC(C)c1cccc2ccccc12` (stereo not given), the growth inhibition in assay [1] was 95% (active); in assay [4], 97% (active). For the same compound, the inhibition in assay [2] was -2%; in assay [3] it was -4%. The result in assay [5], in assay [6], in assay [7] and in assay [8] was inactive.

For `FC(F)(F)c1ccc2nccc(NN=Cc3ccccc3)c2c1`, the growth inhibition is 2% in assay [1] and 92% (active) in assay [4]. Also, the inhibition was 7% in assay [2] and -1% in assay [3]. Also, the result in assay [5], in assay [6], in assay [7] and in assay [8] was inactive.

On to `Oc1ccc(CCCNc2nc(NCc3cccc4ccccc34)nc(N3CCNCC3)n2)cc1`, for which the growth inhibition is 4% in assay [1] and 100% (active) in assay [4]. In addition, the inhibition in assay [2] was 9%; in assay [3], -1%. For the same compound, the result in assay [5], in assay [6], in assay [7] and in assay [8] was inactive.

Regarding `COc1ccc(Nc2nccc(N3CCC(NC(=O)c4cccc(C#N)c4)C3)n2)cc1` (stereo not given), the growth inhibition in assay [1] is 93% (active); in assay [4], 92% (active). Moreover, the inhibition in assay [2] is 6%; in assay [3], -3%. The result in assay [5], in assay [6], in assay [7] and in assay [8] was inactive.

With `COc1ccc(C(=O)[C@H]2C[C@@H]2CN(C)CC(O)c2cc(C)c(OC)cc2C)cc1` (stereo not given in full), the growth inhibition in assay [1] is 77% (active); in assay [4], 90% (active). For the same compound, the inhibition in assay [2] is 8%; in assay [3] it was -3%. Besides, the outcome in assay [5], in assay [6], in assay [7] and in assay [8] was inactive.

Consider `COc1cccc(N(CCCN2C(=O)c3cccc4cccc(c34)C2=O)C(=O)c2ccccc2C)c1`, for which the growth inhibition is 70% (active) in assay [1] and 86% (active) in assay [4]. The inhibition in assay [2] was 20%; in assay [3], -7%. Also, the outcome in assay [5], in assay [6], in assay [7] and in assay [8] was inactive.

Regarding `O=C(Cc1cnc[nH]1)Nc1ccc(-c2ccc(-c3nc4ccc(C(F)(F)F)cc4[nH]3)s2)cc1`, the growth inhibition is 99% (active) in assay [1] and 101% (active) in assay [4]. For the same compound, the results for the inhibition in assay [2] and in assay [3] were 48% and 0%, respectively. Moreover, the outcome in assay [5], in assay [6], in assay [7] and in assay [8] was inactive.

As to `O=C(/C=C/c1ccc(Cl)c(Cl)c1)N1CCC(NCc2ccc3[nH]ccc3c2)CC1`, the values for the growth inhibition in assay [1] and in assay [4] were 1% and 97% (active), respectively. The inhibition is 44% in assay [2] and -2% in assay [3]. Moreover, the outcome in assay [5], in assay [6], in assay [7] and in assay [8] was inactive.

For `COc1cccc(NC(=O)COc2ccc(C(=O)Nc3nc4ccccc4[nH]3)cc2)c1`, the growth inhibition was 29% in assay [1] and 99% (active) in assay [4]. The inhibition was 19% in assay [2] and 0% in assay [3]. In addition, the result in assay [5], in assay [6], in assay [7] and in assay [8] was inactive.

Consider `CNc1cc(-c2ccc3ccnc(N)c3c2)nc(N)n1`, for which the growth inhibition in assay [1] was 81% (active); in assay [4], 100% (active). For the same compound, the values for the inhibition in assay [2] and in assay [3] were 23% and -2%, respectively. For the same compound, the outcome in assay [5], in assay [6], in assay [7] and in assay [8] was inactive.

`Cc1cc(NN=Cc2ccc(F)cc2)c2cc(F)ccc2n1`: the growth inhibition in assay [1] was 61% (active); in assay [4], 101% (active). For the same compound, the figures for the inhibition in assay [2] and in assay [3] were 6% and -4%, respectively. The outcome in assay [5], in assay [6], in assay [7] and in assay [8] was inactive.

On to `NC(N)=Nc1nc(-c2cccc(NC(=O)NCCc3c[nH]c4ccc(OCc5ccccc5)cc34)c2)cs1`, for which the values for the growth inhibition in assay [1] and in assay [4] were 30% and 101% (active), respectively. Besides, the figures for the inhibition in assay [2] and in assay [3] were -2% and 0%, respectively. Besides, the outcome in assay [5], in assay [6], in assay [7] and in assay [8] was inactive.

On to `Cc1cccc(C(=O)Nc2ccnc(N3CCC(N(C)Cc4ccc(C#N)cc4)CC3)c2)c1`, for which the growth inhibition was 6% in assay [1] and 94% (active) in assay [4]. Also, the inhibition was 12% in assay [2] and -4% in assay [3]. For the same compound, the result in assay [5], in assay [6], in assay [7] and in assay [8] was inactive.

The values above are taken from PubChem BioAssay.
